The campaign covered roughly 300,000 compounds. About 3,200 (1.1%) were called active. Rule as the data show it: active = inhibition above about 75%; inconclusive = no clear call, values can overlap the other calls; inactive = below that; tested in HMLE shEcad cells. The full list was thinned out, with actives kept by preference.
Experiment: growth suppression of cancer stem-like cells – cell-based, luminescence, primary screen (AID 2717)
Conditions: cancer stem cell-like cells viability, at 7.5 µM, hits give high values

SMILES | inhibition
CCN(CC)c1ccc(/C=N/NC(=O)CNC(=O)c2cccnc2)cc1 | -7.16% (inactive)
COc1cccc(OCC(=O)Nc2ccccc2C(N)=O)c1 | -7.15% (inactive)
CC1=NN(c2ccccc2)C(=O)C1C(=O)c1ccc([N+](=O)[O-])cc1 (configuration not stated) | -1.87% (inactive)
CN(CC(=O)NC1CCN(Cc2ccccc2)CC1)S(=O)(=O)c1ccc(Cl)s1 | -6.54% (inactive)
COc1ccc(-c2sc3ccccc3c2-c2ccc(OCCN3CCOCC3)cc2)cc1 | 136% (active)
Cc1ccc2c(CN3CCN(S(=O)(=O)c4ccccc4C(F)(F)F)CC3)cc(=O)oc2c1 | 0.831% (inactive)
O=C1CC(c2ccccc2)=NN1c1ccc([N+](=O)[O-])cc1 | 101% (active)
CC1CCCCN1CCCNc1ccc(C(CC(N)=O)NC(=O)c2ccccc2)cc1[N+](=O)[O-] (configuration not stated) | 6.07% (inactive)
C[C@H](CO)N1C[C@H](C)[C@@H](CN(C)S(=O)(=O)c2ccc(F)cc2)Oc2ccc(NC(=O)CCC(F)(F)F)cc2C1=O | 4.59% (inactive)
O=C(CN1CCN(c2ccc(F)cc2)CC1)Nc1ccccc1 | -1.5% (inactive)
Cc1cccc(C)c1NC(=O)CNC(=O)c1ccc2c(c1)OCCO2 | 14.6% (inactive)
CCCCOC(=O)Cn1c(=N)n(CCN(CC)CC)c2ccccc21 | 0.539% (inactive)
COc1cc(OC)cc(-c2c(-c3ccc(F)cc3)c3cc(-c4ccc5cc[nH]c5c4)ccc3n2C)c1 | 14.4% (inactive)
O=C(CCNC(=O)c1ccccc1Cl)NN=Cc1ccco1 | -8.03% (inactive)
CCOC(=O)c1cnc(-n2nc(C)cc2C)nc1NNc1cc(C)nc(-c2ccccc2)n1 | 101% (active)
N#CCCN(C(=O)COC(=O)c1ccc2c(c1)OCCO2)c1ccccc1 | -4.1% (inactive)
Oc1c(C=Nc2cccc3nsnc23)ccc2ccccc12 | 87.2% (active)
Cc1ccccc1SCC(=O)OCC(=O)N1CC(=O)Nc2ccccc21 | -8.14% (inactive)
CC(C)=CCCC1(C)C=Cc2c(ccc3c2[nH]c2cc(O)c(C)cc23)O1 (configuration not stated) | 101% (active)
CC(OC(=O)c1cc2ccccc2[nH]1)C(=O)N(C)c1ccccc1 (configuration not stated) | -15.8% (inactive)
CC(C)(C)OC(=O)CNC(=O)c1[nH]cnc1C(=O)N[C@@H](CCCCN)C(=O)OC(C)(C)C | -4.68% (inactive)

SMILES | inhibition
Oc1c(CN2CCN(c3ccc(F)cc3)CC2)cc(Cl)c2cccnc12 | 138% (active)
O=C(Nc1cccc(S(=O)(=O)N2CCCCC2)c1)c1cncc(Br)c1 | -3.28% (inactive)
COc1cc(NC(=O)COC(=O)c2ccc([N+](=O)[O-])s2)cc(OC)c1OC | -12.6% (inactive)
Cc1cccc(N2CCN(C(=O)c3cccc(N4C(=O)C5C6C=CC(C6)C5C4=O)c3)CC2)c1C (configuration not stated) | 26.5% (inactive)
COC(=O)c1c(NC(=O)COc2ccc(Cl)cc2Cl)sc2c1CC(C)(C)NC2(C)C | 103% (active)
C=CCC[C@@H](Cc1ccc(F)cc1)C(=O)O[C@H](CNC(=O)[C@H](CC=C)CC(=O)N(CCO)Cc1ccccc1)c1ccccc1 | 41.9% (inactive)
N#Cc1nc(-c2cccc3ccccc23)oc1N | 8.01% (inactive)
O=C(Cc1cccc2ccccc12)NNC(=O)Nc1ccc(Cl)cc1 | 8.44% (inactive)
CC1(C)C=C2[C@H]3CC[C@@H]4[C@@]5(C)CCC(=O)C(C)(C)[C@@H]5CC[C@@]4(C)[C@]3(C)CC[C@@]2(C(=O)O)CC1 | 107% (active)
CCNC(=S)N1CCN(S(=O)(=O)c2ccc(Cl)s2)CC1 | -8.45% (inactive)
COCCn1c(C)cc(C(=O)CN2c3cccc4cccc(c34)S2(=O)=O)c1C | 12.1% (inactive)
COc1ccc2c(c1)c1ncn(Cc3ccccn3)c(=O)c1n2C | -14.9% (inactive)
CC1(C)Cc2ccccc2-c2[nH]c(=S)[nH]c(=O)c21 | 0.325% (inactive)
O=c1[nH]n(-c2ccc([N+](=O)[O-])cc2)c(=O)c2ccccc12 | -17.2% (inactive)
CN(C(=O)COC(=O)Cc1ccccc1[N+](=O)[O-])C1CCS(=O)(=O)C1 (configuration not stated) | -16.1% (inactive)
O=S(=O)(Nc1ccc(OC(F)(F)F)cc1)c1cccc2nonc12 | -7.85% (inactive)
COc1cc2nc(Cl)nc(NCCO)c2cc1OC | -15.1% (inactive)
Cc1ccc(S(=O)(=O)N2[C@@H](c3cccc4ccccc34)C(C(=O)O)=C[C@H]2C(C)(C)C)cc1 | 11.1% (inactive)
O=C1c2ccccc2NC(c2ccc(-c3cccc(Cl)c3)o2)N1O (configuration not stated) | 85.5% (active)
COc1ccc2[nH]c(=S)cc(C)c2c1 | -16.3% (inactive)
CN(CC(=O)Nc1ccc(Cl)cc1)C(=O)c1ccc(COc2ccccc2)cc1 | 22.8% (inactive)

SMILES | inhibition
N#Cc1nc(-c2ccc(OCc3ccccc3)cc2)oc1NCCCN1CCOCC1 | 86.3% (active)
Cc1nnsc1C(=O)Nc1cccc(Cl)c1C | 4.62% (inactive)
COc1cc(C(=O)OCc2cc(=O)n3ccsc3n2)ccc1OC(C)C | -20.6% (inactive)
COc1cccc(CNc2nc3nc4c(c(=O)n3[nH]2)CCC4)c1 | -11.3% (inactive)
Fc1ccccc1-c1cc2cc3c(cc2cn1)OCO3 | 14.4% (inactive)
Clc1cccc(N=C2NN=C(c3ccc4c(c3)OCCO4)CS2)c1 | 17.2% (inactive)
Cc1ccc(S(=O)(=O)N2CCCCC2)cc1NC(=O)CCNC(=O)c1ccccc1 | -6.19% (inactive)
CC(C)(C)OC(=O)N[C@H](C(=O)OC(C)(C)C)c1ccc(Br)cc1 | 0.862% (inactive)
CCOc1cccc(/C=C/c2ccc3ccccc3n2)c1OC(C)=O | 64.6% (inactive)
O=C(CN1C(=O)c2ccccc2C1=O)NCc1ccc(C(=O)O)cc1 | 12.4% (inactive)
CC(NS(=O)(=O)c1ccc(Br)cc1)C(=O)NCC1CCCO1 (configuration not stated) | -4.45% (inactive)
CCN(c1ccccc1)S(=O)(=O)c1cccc(C(=O)NCc2ccccc2CN2CCOCC2)c1 | -15.2% (inactive)
COc1ccc(N=Nc2ccc(O)c(P(=O)(c3ccccc3)c3ccccc3)c2)cc1 | 13.4% (inactive)
COc1cccc(NC(=O)CN2CCN(c3nc(-c4cccc(OC)c4)cs3)CC2)c1 | 2.49% (inactive)
Nc1nonc1-n1nnc(C(=O)N/N=C/c2cc(Br)ccc2O)c1CSC1=NCCS1 | 108% (active)
CC(C)Cn1c(N)c(C(=O)NCc2cccs2)c2nc3ccccc3nc21 | 116% (active)
CC1CCCCC1NC(=O)Cn1cnc2c1c(=O)n(C)c(=O)n2C (configuration not stated) | -15.5% (inactive)
COc1ccc(/C=C/C(=O)OCC(=O)NC2CCCCCC2)cc1OC | -6.85% (inactive)
Cc1ccc2c(c1)c1ncn(Cc3ccc(F)cc3)c(=O)c1n2C | 21.8% (inactive)
O=C(NNS(=O)(=O)c1c(F)cc(F)c(Cl)c1F)C12CC3CC(CC(C3)C1)C2 | -12.7% (inactive)
O=C(O)/C=C/C(=O)Nc1ccc(F)cc1F | -20.2% (inactive)

SMILES | inhibition
CCCCn1c(SCC(=O)NCC2CCCO2)nc2ccc(N3CCOCC3)cc2c1=O (configuration not stated) | 34.5% (inactive)
CC(C)(C)OC(=O)C[C@@H]1C/C=C\C[C@@H](CC(=O)N[C@H](CO)Cc2ccccc2)C(=O)NC[C@@H](c2ccccc2)OC1=O | 0.463% (inactive)
Cc1ccc(N2C(=O)C3C4C=CC(CC4)C3C2=O)cc1Cl (configuration not stated) | 51.3% (inactive)
COc1cc(OC)cc(-c2c(-c3cccs3)c3cc(-c4ccc(OC)cc4F)ccc3n2C)c1 | -6.57% (inactive)
O=C(O)c1ccc(NC(=O)c2ccc(COc3ccc(Cl)cc3)o2)cc1 | -2.6% (inactive)
COc1cccc2sc(Nc3nc(C)c(C(C)=O)s3)nc12 | 17.8% (inactive)
O=C(NNC(=O)c1ccc(Cl)cc1Cl)c1cccs1 | 5.32% (inactive)
COc1cc(/C=N/O)cc(Br)c1OS(=O)(=O)c1ccc(C)cc1 | -11.5% (inactive)
O=S(=O)(Nc1ncnc2sccc12)c1cccc(F)c1 | -7.13% (inactive)
O=C(O)CCn1cc(/C=C/C(=O)c2ccc(Cl)cc2)c(-c2cccc(Br)c2)n1 | 78.2% (active)
CC(C)CN(Cc1c(O)ccc2c(=O)c(-c3ccccc3)coc12)CC(C)C | -0.974% (inactive)
O=C(Oc1ccc(Br)cc1)c1cccnc1 | 4.5% (inactive)
CCOC(=O)N1CCN(C(=O)c2ccc(S(=O)(=O)Nc3cccc(C(F)(F)F)c3)cc2)CC1 | 8.22% (inactive)
COc1ccccc1CNC(=O)COC(=O)c1cccs1 | 18.5% (inactive)
c1ccc(-c2cc(N3CCCCC3)c3ccccc3n2)cc1 | 38.6% (inactive)
O=C(CN1C(=O)NC2(CCCCCC2)C1=O)Nc1ccc([N+](=O)[O-])cc1 | -18.6% (inactive)
O=C(COC(=O)c1cccnc1Cl)NC12CC3CC(CC(C3)C1)C2 | -4.72% (inactive)
CCn1c(C)c(C)c2cc(C(=O)N3CCN(c4cccc(C)c4C)CC3)ccc21 | 120% (active)
CCOC(=O)c1c(NC(=O)c2ccc(S(=O)(=O)N(C)CC3CCCO3)cc2)sc2c1CC(C)(C)NC2(C)C (configuration not stated) | 62.9% (inactive)

Reference: PubChem BioAssay AID2717 (Broad Institute, 2010)
